# Source: PubChem BioAssay (National Center for Advancing Translational Sciences (NCATS))
# ELG1 DNA repair – qHTS screen for small molecules that inhibit ELG1-dependent DNA repair in human embryonic kidney (HEK293T) cells expressing luciferase-tagged ELG1. HEK293T ELG1-luciferase reporter, luminescence, 16 h; DNA damage induced by 5-fluorouridine. Potency, µM (doses to about 46.1 µM), for inactives: top-dose activity change, negative = inhibition, most hits filed as inhibitors. actives 2.3% (n = 330,000); also: potency is read from the fitted curve at half-maximal effect; nearly all actives have a fitted effect of over 55% in size
#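 HEK293T cells expressing luciferase-tagged ELG1 (2,000/well) received 5-Fluorouridine plus compound or DMSO for 16 hr at 37 °C. Luciferase was read by ONE-Glo luminescence after 30 min at room temperature.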
# DT40 TDP1 CPT – qHTS for Inhibitors of human tyrosyl-DNA phosphodiesterase 1 (TDP1): qHTS in cells in presence of CPT; chicken DT40 Tdp1-/-;hTDP1 cells + 20 nM CPT, ATP luminescence, 48 h; Potency, µM (titrated, usually from 46.2 µM), without a hit: top-dose activity change, negative = growth inhibition, actives largely listed as inhibitors; actives 12% (n = 420,000); AID 686979, 2013; also: potency is read from the fitted curve at half-maximal effect; nearly all actives have a fitted effect of over 55% in size
#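 Cell growth measured by CellTiter-Glo luminescence after a minimum 48 h, 37 C compound exposure with 20 nM CPT in Tdp1-knockout DT40 cells stably expressing hTDP1, seeded 400/well; qHTS titration format.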
# HT1080-NT tox – qHTS for induction of synthetic lethality in tumor cells producing 2HG: qHTS for the HT-1080-NT fibrosarcoma cell line; HT-1080-NT fibrosarcoma viability, CellTiter-Glo ATP luminescence, 48 h; Potency, µM (top dose mostly 46.1 µM), for the others: top-dose activity, negative = less viability, actives largely listed as cytotoxic; actives 1.6% (n = 360,000);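 also: NT is the 2HG producing partner of a matched IDH1 knockdown line; potency is read from the fitted curve at half-maximal effect; 0% = DMSO-treated cells and -100% = media-only wells without cells; nearly all actives have a fitted effect of over 55% in size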
#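 HT-1080-NT fibrosarcoma cells (2HG-overproducing), 750 cells/well in RPMI with 5% FBS, dosed after 2 h and incubated 48 h at 37C. CellTiter-Glo luminescence normalized to DMSO and no-cell wells; concentration-response curves fitted and classed.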
# HT1080 IDH1KD tx – qHTS for induction of synthetic lethality in tumor cells producing 2HG: qHTS for the HT-1080-IDH1KD cell line. Potency, µM (titrated, usually from 46.1 µM), inactives show top-dose activity, negative = toxicity, most hits filed as cytotoxic. actives 2% (n = 360,000). AID 686971, 2013. HT-1080 IDH1 knockdown viability, ATP luminescence, 48 h;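 also: potency is read from the fitted curve at half-maximal effect; 0% = DMSO wells and -100% = cell-free medium wells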
#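 Viability of IDH1-knockdown HT-1080 fibrosarcoma cells was assessed by CellTiter-Glo after 48 h at 37 °C with titrated compound; concentration-effect curves were classified by fit quality and response size.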
# DT40 TDP1 no CPT – qHTS for Inhibitors of human tyrosyl-DNA phosphodiesterase 1 (TDP1): qHTS in cells in absence of CPT. AID 686978, 2013. DT40 Tdp1-/- hTDP1 cells, no CPT, ATP luminescence, 48 h. actives 15% (n = 420,000). Potency, µM (highest dose often 46.2 µM), for inactives: at the highest dose activity change, negative = growth inhibition, hits mostly inhibitors; also: potency is read from the fitted curve at half-maximal effect; nearly all actives have a fitted effect of over 55% in size
#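 Compound effects on proliferation are scored in DT40 Tdp1-/-;hTDP1 cells in the absence of CPT. ATP levels (CellTiter-Glo luminescence) are recorded after a ≥48 hr, 37 °C incubation.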
# IL1B secr inh – qHTS for Inhibitors of Inflammasome Signaling: IL-1-beta AlphaLISA Primary Screen. THP-1 LPS/ATP IL-1B secretion, AlphaLISA, 16 h; active compounds read low. activity change, % at 57.5 µM. actives 4.7% (n = 360,000). AID 743279, 2014; in the data active = activity change below about -50%; inconclusive = mostly about -30% to -49%
#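 Secreted IL-1B measured by AlphaLISA bead assay after 16 h compound exposure of THP-1 cells; compounds (final up to 57.5 uM) added 1 h before LPS (250 ng/mL) and ATP (1.25 mM) stimulation; lower signal means less secretion.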
# * marks the source's active call; other numbers are inactive results; ? = inconclusive; nt = no result shown. Shown are actives, neighbours in structure and some others; about 19% of the full set was active somewhere. Unless noted, calls follow the shape of the dose curve; as a rule, active = well fitted curve in the direction sought with a large enough effect; inconclusive = small, poorly fitted or top-dose-only effect, or another doubt; inactive = no such curve, though single readings can be large; an effect the other way counts as inactive or inconclusive. Unless noted, % is scaled to controls: 0 for no effect and ±100 for the full control effect.
SMILES,ELG1 DNA repair,DT40 TDP1 CPT,HT1080-NT tox,HT1080 IDH1KD tx,DT40 TDP1 no CPT,IL1B secr inh
COc1cc(C(C)=O)ccc1COc1ccc(C(=O)OCC(=O)NC2CCS(=O)(=O)C2)cc1OC (centres undefined),?,?,?,21%,21µM*,9
COc1cc(Br)ccc1C1CC(=O)C(C)C(c2ccc(Br)cc2OC)N1 (centres undefined),?,-1%,-1%,0%,2%,0
COc1ccc(CCNC(=O)c2cccc(S(=O)(=O)N3CCOCC3)c2)cc1OC,11%,-5%,10%,4%,1%,3
CCC(C)(C)n1nnnc1C(c1ccccc1)N1CCN(C2CCCC2)CC1 (centres undefined),23%,3%,10%,-17%,-28%,14
CCOC(=O)c1c(Nc2cccc(C)c2)nnc(-c2ccccc2)c1-c1ccccc1,nt,?,nt,nt,16µM*,nt
CC1CC(C)C(=O)C(C(CC2CC(=O)NC(=O)C2)OC(=O)CC(=O)c2ccccc2)C1 (centres undefined),nt,0.37µM*,?,?,0.41µM*,3
COc1ccc(/C=N/NC(=O)c2ccn[nH]2)cc1Cn1cc([N+](=O)[O-])cn1,?,-1%,1%,-1%,-17%,22
CCc1ccc(-c2cc(C)no2)cc1S(=O)(=O)N1CCN(c2ccc(C(C)=O)cc2)CC1,?,?,-2%,-9%,18µM*,-17
CC1CC(C)CN(C(=O)Nc2ccccc2F)C1 (centres undefined),-1%,4%,0%,6%,-2%,-9
Cn1c(C2CCCCC2)nc2cc(N)ccc21,13%,-19%,1%,1%,-30%,15
Cc1ccc(NC(=O)c2ccccc2Br)c(C(=O)c2ccccc2)c1,nt,-14%,nt,nt,-30%,nt
Cc1nn(-c2ccccc2)c2c1CC(=O)Nc1ccccc1-2,nt,0.65µM*,?,?,0.82µM*,27
CCOC(=O)c1sc(NC(=O)C(C)Sc2nnc(N)s2)nc1C (centres undefined),?,6%,0%,2%,2%,-6
CC(C)c1ccc(NC2CCCN(C(=O)c3ccsc3)C2)cc1 (centres undefined),?,23µM*,-6%,2%,18µM*,?
O=C(CN1C(=O)COc2ccccc21)NCCCN1CCCCC1,12%,5%,-1%,7%,1%,17
O=S1(=O)CC(N2CC=CC2)CN1Cc1ccc(F)cc1 (centres undefined),nt,?,-2%,-2%,-10%,-9
Cc1ccc(NC(=O)C(=Cc2ccc(C(=O)O)cc2)C(=O)Nc2ccc(C)cc2C)c(C)c1,16µM*,5.2µM*,15µM*,12µM*,2.9µM*,-100*
Nc1nc(SCc2ccc(Cl)c(Cl)c2)n[nH]1,?,?,-14%,-14%,-21%,10
CCC(C)NC(=O)c1cn(CC)c2ccc(S(=O)(=O)N3CCc4ccccc4C3)cc2c1=O (centres undefined),nt,21µM*,nt,nt,?,nt
CC(C)(C)c1cc(NCc2ccccn2)n2ncc(-c3ccc(Cl)cc3)c2n1,?,?,16%,2%,16µM*,-24
